In ChEMBL document CHEMBL3433997, “St. Jude Leishmania screening dataset” (2016):

Each compound was assayed against Hexose transporter 1 (Plasmodium falciparum) (UniProt O97467) (assay: ST_JUDE_LEISH: Cytotoxicity at 2uM final concentration against transgenic Leishmania Mexicana promastigotes LmPfHT that are glucose transport deficient and complemented with the Plasmodium falciparum hexose transporter. Activity is measured by DNA content using SYBR green in vitro).
Assay type: functional
Work on `Cc1c(C)n(C2CCCCC2)c2ncnc(OC3CCN(CC(=O)NC4CC4)CC3)c12` yielded an inhibition of -3.58%. `O=C(Cc1ccc(Cl)cc1)NC1CCN(c2ccnc3cc(Cl)ccc23)C1` (stereo not given) showed an inhibition of 0.24%. Work on `COc1cc(NC(=O)c2ccc(-c3ccccc3)cc2)ccc1OCCCN1CCC(c2ccccc2)CC1` yielded an inhibition of 2.26%. In the case of `Cc1cc(NC(=O)c2sc3ccccc3c2O)no1`, the inhibition is reported as 1.84%. Compound `COc1cc2nc(N3CCN(C(=O)c4c(Cl)nsc4-c4ccccc4Cl)CC3)nc(N)c2cc1OC` has an inhibition of 8.35%. `CN1CCC(NCc2ccc(-c3cccc(S(=O)(=O)NCc4ccccc4)c3)cc2)CC1` showed an inhibition of 3.01%. For `CCOc1cc(C)ccc1C1CCN(CCCCNC(=O)c2coc(-c3ccc(Cl)cc3)c2)CC1`, the inhibition was 3.18%. `CC1(C)CN(CCC2CCC(NC(=O)/C=C/c3ccc(F)cc3F)CC2)Cc2ccc(C#N)cc21` (stereo not given) showed an inhibition of 1.97%. Work on `COc1cc2c(cc1CCNCCCCNCCc1cc3c(cc1OC)CCCC3)CCCC2` yielded an inhibition of 98.4%. `Cc1cccc2nc(-c3ccc(-c4ccc(CN5CCCC(O)C5)cc4)s3)[nH]c12` (stereo not given) was tested, and the inhibition was 7.2%. Work on `O=C1C(C2CCC(c3ccc(Cl)cc3)CC2)=C2OCC3COC2(O3)c2ccccc21` (stereo not given) yielded an inhibition of 0.99%. `O=C(Nc1cccc(C(F)(F)F)c1)N1CCOC(CCN2CCC(c3ccccc3)CC2)(c2ccc(Cl)c(Cl)c2)C1` (stereo not given) showed an inhibition of 1.44%. In the case of `C/C=C/COc1ccc2ccccc2c1CNCCCCCCCCNCc1c(OC/C=C/C)ccc2ccccc12`, the inhibition is reported as 7.28%. Compound `Cc1ccc(O)c(-c2cc(C(=O)Nc3ccc(S(=O)(=O)N4CCCC(C)C4)cc3)[nH]n2)c1` (stereo not given) has an inhibition of -0.51%. Compound `Cc1ccccc1C1CCN(C2CCC(NC(=O)/C=C/c3cccc(F)c3)CC2)CC1` (stereo not given) has an inhibition of 8.22%. Work on `Cc1c(Cc2ccccc2Br)cnc2nc(N)nc(N)c12` yielded an inhibition of 30.2%. For `O=C(c1cccs1)N(Cc1cccc(-c2ccc(CNCCc3ccccc3)cc2)c1)C1CCN(Cc2ccccc2)CC1`, the inhibition was 7.55%. `O=C(NCCSCc1c(F)cccc1Cl)c1cnc2c(c1)nc(-c1c[nH]c(-c3ccccc3)n1)n2CCc1c[nH]cn1` gave an inhibition of 2.22%. `FC(F)(F)c1cccnc1N1CCC(Nc2nc3cc(Cl)ccc3[nH]2)CC1` was tested, and the inhibition was 1.96%. `CC(NC(=O)c1ccc(O)c(-c2ccc(Cl)c(Cl)c2)c1)C(=O)NCCN1CCOCC1` (stereo not given) gave an inhibition of 2.13%. Work on `COc1cc(F)c2nccc([C@@H](O)CN3CCC(NCc4ccc5c(n4)NC(=O)CS5)C(F)C3)c2c1` (stereo not given in full) yielded an inhibition of 3.06%. `CCC(=O)c1ccc(-c2ccc(=O)n(CC(=O)N(CCN(CC)CC)Cc3ccc(-c4ccc(C(F)(F)F)cc4)cc3)n2)cc1` showed an inhibition of 1.05%. `O=C(NC(CCCN1CCC(c2ccccc2)CC1)c1ccc(Cl)c(Cl)c1)c1cc(C(F)(F)F)cc(C(F)(F)F)c1` (stereo not given) showed an inhibition of 1.99%. In the case of `CC1(C)[C@H]2CC[C@@H](CNc3nc(NCC(=O)Nc4ccc5ccccc5c4)nc(N4CCC(N5CCCC5)CC4)n3)[C@@H]1C2`, the inhibition is reported as 2.52%. `Cc1cc(NCCc2ccccc2)nc(NC(=N)Nc2cccc(F)c2)n1` was tested, and the inhibition was 3.28%. With `Clc1ccc(-c2csc3ncnc(Cl)c23)cc1` the inhibition was 0.54%. For `CN(N=Cc1ccccc1)C(=N)NCCCC#Cc1cccc(CN2CCCC2)c1`, the inhibition was 6.82%. With `Cc1nc(N)nc(N)c1OCCCCOc1ccccc1` the inhibition was 2.98%. Work on `CCOC(=O)C1=C(C)N=c2sc(=Cc3cc(Cl)ccc3O)c(=O)n2C1c1ccc(OC)cc1` (stereo not given) yielded an inhibition of 0%. For `COc1ccc(S(=O)(=O)Nc2cc(C)cc(Br)c2OC)cc1N1CCN(C(=O)C(Cl)(Cl)Cl)CC1`, the inhibition was 0.79%. `CC(C)(C)CC(C)(C)c1ccc(O)c(C(=O)Nc2ccc([N+](=O)[O-])cc2)c1` showed an inhibition of 1.55%. In the case of `Clc1ccc2c(NCCc3ccccc3)ccnc2c1`, the inhibition is reported as 4.33%. In the case of `COc1ccc2nc(-c3ccccc3)cc(N/N=C/c3ccc([N+](=O)[O-])cc3)c2c1`, the inhibition is reported as 6.3%. `COc1ccc(CCN2CCC(NCc3cccc(N(C)C)c3)CC2)cc1` was tested, and the inhibition was 2.54%. In the case of `CN1CCc2cc(I)c(O)cc2C1Cc1ccccc1Cl` (stereo not given), the inhibition is reported as 3.88%. For `CCC(CC)n1c(C)cc2c3c(N)nc(N)nc3ccc21`, the inhibition was 90%. In the case of `CC(C)C(=O)Nc1c(F)cc(F)cc1CCc1ccc(O)cc1`, the inhibition is reported as 8.12%. With `COc1ccc2nccc(N3CCC(O)(CCNCc4ccc5c(n4)NC(=O)CO5)CC3)c2n1` the inhibition was 3.33%. `COc1ccc(NC(=O)Nc2ccc(-c3ccccc3)cc2)cc1Cn1cnc(N2CCCNCC2)cc1=O` showed an inhibition of 2.02%. For `CC(C)NCc1cccc(-c2ccc(NC(=O)c3ccc(C#N)cc3)cc2)c1`, the inhibition was 12.1%.
